The structures appear in SMILES notation. Potency and affinity values are given separately. A number with no mark means an inactive call.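 How the source made its calls: active means inhibition of specific binding of 40% or more; inactive means inhibition of specific binding below 40%.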

In this assay the test system is beta-arrestin 1 peptide binding to AP-2 beta2-adaptin appendage (human). Description: inhibitors of arrestin peptide binding to AP2, dose response, biochemical, cherry pick 1, beta2-adaptin appendage, flow cytometry (AID 588783). The note with it: Bead flow cytometry, FITC-arrestin peptide binding GST-AP2; at 9.12 µM; stronger effect = higher value.
For `Cc1nn(-c2ccccn2)c2c1C(c1ccsc1)C1=C(CCCC1=O)N2` (stereo unspecified), the inhibition of specific binding is 12%.
On to `CN1c2ccccc2N(C)C1(C)c1ccccc1`, for which the inhibition of specific binding was 3%.
For `COC(=O)c1ccccc1N/C=C1\CCc2c(c(C)nn2-c2ccccn2)C1=O` the value was 7%; for `COc1cc(C2Nc3cccc4cccc(c34)N2)cc(OC)c1O`, 12%; for `O=C(NCC1COc2ccccc2O1)c1ccc(NC(=O)C(c2ccccc2)c2ccccc2)cc1` (stereo unspecified), 7%.
For `Nc1c(C(=O)NC2CC2)sc2nc3c(c(-c4ccco4)c12)CC/C3=C/c1ccco1` the value was 22%.

These data come from PubChem BioAssay AID588783 (NMMLSC, 2011).
